HP1b binding inh: blocks HP1-beta chromodomain binding to methylated histone tails | AlphaScreen HP1-beta / biotin-H3K9me3 peptide binding | AID 540317 | Potency, µM (doses to about 114 µM), for inactives: at the top dose activity change, negative = inhibition, actives largely listed as inhibitors | P83916 | 390,000 compounds, 0.56% hits; also: potency is read from the fitted curve at half-maximal effect; nearly all actives have a fitted effect of over 70% in size
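AlphaScreen: HP1-beta (50 nM) preformed 30 min with biotin-H3(1-18)K9me3 peptide (50 nM) in PBS pH 7.4, 0.01% Tween-20. Compound added for 30 min at RT, then streptavidin donor/nickel chelate acceptor beads (10 ug/mL) for 30 min.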
JMJD2A Tudor: JMJD2A Tudor domain (human) inhibition | O75164 | AlphaScreen JMJD2A-Tudor / H3K4me3 peptide binding | Potency, µM (doses to about 114 µM), for the others: at the top dose activity change, negative = inhibition, usual class: inhibitors | 390,000 compounds, 4.4% hits; also: potency is read from the fitted curve at half-maximal effect; % is scaled to controls: 0 for no effect and ±100 for the full control effect; nearly all actives have a fitted effect of over 50% in size
Target sequence (O75164 whole entry, looked up, the tested form may be a part): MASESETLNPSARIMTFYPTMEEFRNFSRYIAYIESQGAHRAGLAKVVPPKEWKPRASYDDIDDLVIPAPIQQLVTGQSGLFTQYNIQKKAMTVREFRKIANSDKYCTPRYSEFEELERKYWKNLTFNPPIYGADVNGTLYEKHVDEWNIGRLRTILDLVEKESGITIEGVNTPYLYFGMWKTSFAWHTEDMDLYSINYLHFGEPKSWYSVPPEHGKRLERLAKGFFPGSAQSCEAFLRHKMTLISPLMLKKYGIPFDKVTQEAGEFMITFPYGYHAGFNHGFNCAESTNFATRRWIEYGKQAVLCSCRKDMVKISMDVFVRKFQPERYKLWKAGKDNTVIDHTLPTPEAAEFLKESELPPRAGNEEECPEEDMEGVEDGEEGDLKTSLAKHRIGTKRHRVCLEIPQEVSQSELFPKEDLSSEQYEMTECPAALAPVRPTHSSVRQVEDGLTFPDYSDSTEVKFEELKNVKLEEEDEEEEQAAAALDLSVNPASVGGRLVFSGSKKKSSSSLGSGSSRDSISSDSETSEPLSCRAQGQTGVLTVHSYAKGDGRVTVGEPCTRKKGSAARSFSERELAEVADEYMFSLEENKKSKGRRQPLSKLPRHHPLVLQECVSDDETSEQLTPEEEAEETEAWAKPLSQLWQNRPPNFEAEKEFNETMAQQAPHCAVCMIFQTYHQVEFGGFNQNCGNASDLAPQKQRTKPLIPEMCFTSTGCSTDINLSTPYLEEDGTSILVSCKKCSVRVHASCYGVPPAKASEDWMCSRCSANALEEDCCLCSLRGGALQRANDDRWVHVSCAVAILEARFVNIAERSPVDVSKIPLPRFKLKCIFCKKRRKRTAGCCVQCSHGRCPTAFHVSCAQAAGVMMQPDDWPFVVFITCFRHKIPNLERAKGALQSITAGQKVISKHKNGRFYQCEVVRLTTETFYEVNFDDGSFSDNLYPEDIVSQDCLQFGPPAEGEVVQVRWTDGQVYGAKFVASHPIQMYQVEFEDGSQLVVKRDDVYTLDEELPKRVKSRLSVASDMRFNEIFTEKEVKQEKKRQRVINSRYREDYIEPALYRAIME
GCN5L2 inh: inhibitors of human GCN5L2 histone acetyltransferase. 390,000 compounds, 0.21% hits. Potency, µM (top dose mostly 58.9 µM), without a hit: top-dose activity change, negative = inhibition, hits mostly inhibitors. Q92830. GCN5L2 HAT assay, ThioGlo1 CoA-SH fluorescence; also: potency is read from the fitted curve at half-maximal effect; % is scaled to controls: 0 for no effect and ±100 for the full control effect
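Preincubate 20nM GCN5L2 with compound 15 min, RT → add 50uM ThioGlo1 + 75uM H3(1-25) + 70uM acetyl-CoA → read fluorescence 0 and 20 min. Primary qHTS; fluorescent artifacts likely.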
BAZ2B inh: blocks human BAZ2B. Q9UIF8. AlphaScreen BAZ2B-H3K14Ac peptide displacement. Potency, µM (highest dose often 114 µM), without a hit: at the top dose activity change, negative = inhibition, usual class: inhibitors. 360,000 compounds, 4.4% hits; also: potency is read from the fitted curve at half-maximal effect; % is scaled to controls: 0 for no effect and ±100 for the full control effect; nearly all actives have a fitted effect of over 60% in size
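Protein-peptide AlphaScreen: BAZ2B 50 nM, b-H3K14Ac 50 nM, 1x PBS pH 7.4 + 0.01% Tween-20. Preincubation 30 min RT; cpd 30 min RT (top 110 uM); beads 20 min RT, light-protected.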
PLK1 PBD inh: PLK1 (human) polo-box domain binding inhibition | P53350 | Plk1 PBD binding of FITC phosphopeptide, fluorescence polarization | Potency, µM, without a hit: max response, negative = inhibition, usual class: inhibitors | 360,000 compounds, 2.8% hits | AID 720504; also: potency is read from the fitted curve at half-maximal effect; series mostly up to about 57 µM; % is scaled to controls: 0 for no effect and ±100 for the full control effect; nearly all actives have a fitted effect of over 65% in size
PI5P4Ka inh: PI5P4K alpha (human) kinase inhibition; max response, %; PI5P4Kalpha enzyme, ADP-Glo luminescence, 60 min; stronger effect = lower value; AID 652105; P48426; 330,000 compounds, 1.2% hits; active = max response of -50% or lower; inconclusive = between -30% and -50%; inactive = -30% or higher; also: value at the top dose of about 77 µM; % is scaled to controls: 0 for no effect and ±100 for the full control effect
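PI5P4Kalpha ADP-Glo assay; 5 microM ATP final; 60 min RT reaction; HEPES pH 7.4/EGTA/CHAPS, 5% DMSO; controls lacking substrate or enzyme; luminescent end-point.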
Starred values were filed as active, the others as inactive; u = inconclusive; x = not tested or not shown; [ ] = another dose, or the depositor's remark. In the library only some 7% were active in any assay of this set; here they are far more common. Unless noted, calls follow the shape of the dose curve; as a rule, active = well fitted curve in the direction sought with a large enough effect; inconclusive = small, poorly fitted or top-dose-only effect, or another doubt; inactive = no such curve, though single readings can be large; an effect the other way counts as inactive or inconclusive.

SMILES	HP1b binding inh	JMJD2A Tudor	GCN5L2 inh	BAZ2B inh	PLK1 PBD inh	PI5P4Ka inh
CC(C)(C)c1ccc(C(O)c2ncc(-c3cccc(F)c3)[nH]2)cc1 (centres undefined)	x	x	x	x	1.3%	-0.4
CN1CCN(C(=O)Nc2cccc(Cl)c2)c2cccnc21	64.0%	-14.2%	-9.6%	11.8%	x	x
Cc1ccccc1NC(=O)C1c2cccc[n+]2CC(=O)N1c1c(C)cccc1C (centres undefined)	u	50.1µM*	-8.0%	44.7µM*	u	u
N#C/C(=C/c1cccn1-c1cccc(C(=O)O)c1)c1ccc(F)cc1	-2.5%	-34.8%	-22.3%	50.1µM*	-29.5%	0.8
Cn1cccc1/C=N/n1c(-c2ccc(Cl)cc2)n[nH]c1=S	35.2%	-15.8%	-7.5%	3.2%	-6.9%	3.4
COc1cccc(C(=O)NC(c2ccccc2)C2CCCC2)c1 (centres undefined)	1.1%	22.4µM*	-10.8%	1.2%	10.6µM*	u
CNC(=O)c1ccsc1NC(=O)C1CCCN1S(=O)(=O)c1cccs1 (centres undefined)	-2.4%	-10.2%	-1.3%	-5.8%	-3.6%	3.1
Cc1cnc(C(=O)Nc2nnc(C(C)C)s2)cn1	28.0%	0.282µM*	-21.0%	50.1µM*	-8.3%	-0.1
Cc1ccc(C)c(NC(=O)CCS(=O)(=O)c2cccc3nsnc23)c1	26.6%	-6.5%	4.2%	2.2%	x	x
Fc1ccccc1N1CCN(CCCc2ccccc2)CC1	u	22.4µM*	-8.3%	u	-5.9%	-2.9
CCCn1c(-c2cccs2)nc2nc3ccccc3nc21	68.5%	37.8%	-18.1%	18.8%	-1.7%	2.7
Cc1ccc(C)c(N2CCN(S(=O)(=O)c3cc4c(cc3Cl)NC(=O)CO4)CC2)c1	23.3%	-14.6%	-7.2%	11.0%	-2.7%	5.7
COCc1nnc(NC(=O)c2cc(OC)c(OC)cc2[N+](=O)[O-])s1	u	-13.5%[57.1 µM]	1.5%	7.6%	29.9µM*	-9.3
CCOC(=O)c1c(NC(=O)/C=C\C(=O)O)sc(C)c1-c1ccccc1	-21.8%	u	-1.0%	-16.2%	21.2µM*	u
O=[N+]([O-])c1ccc(O)c2cccnc12	u	-20.4%	-9.5%	u	-2.4%	-5.9
CCOC(=O)c1ccc(Nc2ncccc2[N+](=O)[O-])cc1	u	u	-4.5%	7.94µM*	-13.9%	-0.6
CCCCS/C(=C(/C#N)C(N)=O)c1cc2c([nH]1)CCCC2	u	44.7µM*	-12.0%	39.8µM*	-14.7%	-3.8
COc1cc(CNC2CCCCCC2)cc(OC)c1OC	24.0%	10µM*	x	u	-6.2%	x
COc1ccc(-c2cc(=O)n(-c3ccc([N+](=O)[O-])cc3)[nH]2)cc1	u	56.2µM*	-14.7%	39.8µM*	-4.2%	-27.8
O=C(Nc1ccc2nccnc2c1)Nc1ccccc1Cl	21.8%	20µM*	25.9%	-12.8%	23.8µM*	-7.1
CC1CCC(NC(=O)CCS(=O)(=O)c2ccc3c(c2)NC(=O)CO3)CC1 (centres undefined)	21.1%	u	-0.5%	-13.9%	16.8µM*	-5.6
Cc1cc(C)c(NC(=O)C(C)n2nnc3sc4c(c3c2=O)CCCC4)c(C)c1 (centres undefined)	17.3%	-12.6%	-7.3%	0.5%	x	x
COc1ccc(OC)c(N(CCN2C(=O)c3ccccc3C2=O)C(=O)CCl)c1	x	x	x	x	-5.5%	-1.0
CCN1C(c2ccccc2)=C(c2ccccc2)S/C1=C\C=C1/SC(=S)N(C)C1=O	8.91µM*	7.94µM*	x	x	-20.0%	x
COc1ccc(NC(=O)c2nnn(Cc3nc(-c4cc(Br)ccc4OC)oc3C)c2C)cc1	27.0%	-6.5%	-0.3%	0.7%	x	x
SMILES	HP1b binding inh	JMJD2A Tudor	GCN5L2 inh	BAZ2B inh	PLK1 PBD inh	PI5P4Ka inh
CCOC(=O)N1CCN(C(=O)CSc2nnc(-c3cccc(OC)c3)o2)CC1	-7.8%	u	-6.6%	5.4%	3.36µM*	u
COc1ccc(CN2CCCC(C(=O)N3CCCCC3)C2)cc1OC (centres undefined)	9.2%	20µM*	-0.1%	70.8µM*	-4.4%	-0.7
Fc1cccc(Cl)c1C1SCc2nc3ccccc3n21 (centres undefined)	x	x	x	x	-18.5%	0.9
O=C1C(=O)N(CCCn2ccnc2)C(c2ccc(Br)cc2)/C1=C(\O)c1ccc2c(c1)OCCO2 (centres undefined)	17.0%	-25.3%	u	-11.9%	-19.1%	-6.2
COc1ccc(CN2CCNC(=O)C2CC(=O)N2CCCN(C(C)=O)CC2)cc1OC (centres undefined)	19.2%	-3.3%	1.1%	-7.8%[57.1 µM]	-6.6%	6.0
CCCN(CC(=O)Nc1ccccc1C)C(=O)/C=C/c1ccc(OCC)c(OC)c1	4.6%	-4.0%	-13.7%	4.4%	-15.8%	-2.1
O=C(NCc1ccc(Cl)cc1)C1CCN(S(=O)(=O)c2ccc3c(c2)CCCN3C(=O)C2CCC2)CC1	24.5%[57 µM]	-4.5%	-14.9%	1.3%	x	x
COc1ccccc1NC(=O)CCC(=O)Nc1ccccc1OC	15.0%	-3.0%	-19.5%	7.7%	-3.6%	x
Cn1nnnc1SCC(=O)c1ccc(Br)s1	39.3%	-16.0%	16.6%	0.5%	u	-8.3
O=C(Oc1ccccc1C(=S)N1CCOCC1)c1cccc([N+](=O)[O-])c1	4.3%	u	-9.4%	-15.0%	u	-7.8
C/C(O)=C(\C#N)c1nnc2n1CCCCC2	9.1%	u	-2.8%	56.2µM*	-1.0%	x
Cc1ccsc1/C=N/n1c(-c2cccnc2)n[nH]c1=S	-5.0%	4.47µM*	u	-29.3%	-16.0%	x
COc1cc(OC)c(NC(=O)C2CCN(C(=O)c3sc4nc[nH]c(=O)c4c3C)CC2)cc1Cl	4.8%[57 µM]	-30.6%	-14.1%	10.9%	x	x
CCOc1ccccc1OCc1nn2c(COc3ccccc3)nnc2s1	u	u	-19.7%	-21.3%	4.74µM*	x
O=C1c2ccccc2C(=O)N1c1cnc2ccccc2c1	x	-9.5%	x	x	x	x
Cc1cc(C(=O)CCC(=O)NCC(=O)Nc2c(C)cccc2C)c(C)s1	37.3%	-22.1%	0.0%	x	-4.2%	-27.6
O=C(Cn1c(-c2ccccn2)nc2ccccc21)N/N=C/c1ccccn1	31.3%	-13.7%	-8.8%	x	-9.5%	5.1
O=C(CSc1nc(-c2ccc(F)cc2)nc2c1Cc1ccccc1O2)Nc1ccc(C(=O)O)cc1	u	10µM*	14.1µM*	7.94µM*	15µM*	-28.3
Cc1noc(C)c1-c1ccc2ncnc(NCc3ccc(Br)cc3)c2c1	x	-28.3%	x	x	x	x
CCn1c(CSc2n[nH]c(N)n2)nc2cc(C(=O)O)ccc21	46.6%	u	-10.8%	u	-13.5%	-10.9
O=[N+]([O-])c1ccc(O)c(-c2nc(-c3ccccc3)c(-c3cccs3)[nH]2)c1	u	44.7µM*	-7.0%	35.5µM*	-6.2%	x
Cc1nc(N)sc1-c1csc(Nc2ccccn2)n1	-46.2%	79.4µM*	-5.6%	-37.9%	u	u

From PubChem BioAssay
